aDG glyco act: activators of alpha-DG glycosylation, primary screen, uHTS, Pro5-aDG cells, AlphaScreen. alpha-DG glycosylation AlphaScreen (IIH6); 0% Pro5, 100% B10-LARGE cell signal. activation, % at 10 µM. AID 624168, 2012. 0.22% of 360,000 active;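 active means activation of at least 8% versus controls, or a plate z-score of at least 8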;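 further: Pro5 are CHO cells carrying HIG-tagged alpha-DG that lacks glycosylation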
HSF1 inh: HSF1 inhibitors in luciferase reporter cells, primary screen, cell-based, NIH3T3, luminescence; AID 2098, 2009; NIH3T3-HGL HSE-luciferase, MG132-induced, luminescence 8 h; hits give low values; activity change, negative = inhibition, % at 7.5 µM (by protocol); 0.77% of 300,000 active;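 active means more than half of replicate wells show activity change below -50%, luminescence cut by over half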;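 further: luciferase reports HSF-1 transcriptional activity via heat shock element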
NPR2 activator: human GC-B receptor activators, primary screen, HEK293 GC-B cells, cGMP TR-FRET, EC30 CNP. 0% at EC30 CNP, 100% saturating CNP. activation, % at 10 µM. 0.11% of 370,000 active;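 active means activation at 10 µM reaching about 35% in either raw or pattern-adjusted values, limit read from the data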
Target sequence (P20594 whole entry, looked up): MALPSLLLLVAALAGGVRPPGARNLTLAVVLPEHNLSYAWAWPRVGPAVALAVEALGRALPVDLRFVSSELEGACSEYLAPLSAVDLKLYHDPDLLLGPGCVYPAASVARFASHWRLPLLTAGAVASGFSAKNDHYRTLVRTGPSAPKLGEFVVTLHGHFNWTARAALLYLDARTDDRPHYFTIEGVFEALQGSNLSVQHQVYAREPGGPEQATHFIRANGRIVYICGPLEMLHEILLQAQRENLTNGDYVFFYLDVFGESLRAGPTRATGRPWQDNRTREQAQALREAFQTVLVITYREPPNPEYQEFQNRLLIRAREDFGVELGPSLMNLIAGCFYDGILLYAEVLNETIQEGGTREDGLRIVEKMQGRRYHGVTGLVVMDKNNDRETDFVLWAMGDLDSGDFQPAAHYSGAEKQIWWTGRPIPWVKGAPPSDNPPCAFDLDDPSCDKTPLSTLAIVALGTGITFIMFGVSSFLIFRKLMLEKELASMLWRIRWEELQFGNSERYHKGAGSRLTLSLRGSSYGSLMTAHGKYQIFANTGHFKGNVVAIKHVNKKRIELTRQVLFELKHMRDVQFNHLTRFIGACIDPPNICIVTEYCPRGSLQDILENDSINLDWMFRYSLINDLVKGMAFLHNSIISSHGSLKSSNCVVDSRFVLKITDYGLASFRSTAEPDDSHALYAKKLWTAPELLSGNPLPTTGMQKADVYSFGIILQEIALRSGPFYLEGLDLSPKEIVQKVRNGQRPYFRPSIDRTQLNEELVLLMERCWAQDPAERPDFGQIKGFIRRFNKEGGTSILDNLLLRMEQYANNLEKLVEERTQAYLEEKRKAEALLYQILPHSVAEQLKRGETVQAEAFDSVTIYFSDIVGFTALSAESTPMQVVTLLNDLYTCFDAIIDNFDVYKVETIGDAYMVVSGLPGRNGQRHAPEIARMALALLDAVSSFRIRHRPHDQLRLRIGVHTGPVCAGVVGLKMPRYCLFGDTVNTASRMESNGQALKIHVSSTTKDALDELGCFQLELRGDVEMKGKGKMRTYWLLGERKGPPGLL
NPR1 activator: GC-A stimulated cGMP production enhancers – HEK293 GC-A cells, cGMP TR-FRET, EC30 ANP, primary screen; Atrial natriuretic peptide receptor 1 (Homo sapiens), P16066; AID 1671463, 2021; 0% at EC30 ANP, 100% saturating ANP; activation, % at 10 µM; 0.14% of 370,000 active; in the data active means activation above about 40%
HSF-1 act: HSF-1 activators, primary screen, NIH3T3-HGL cells, MG132 stress, luminescence, single point | AID 504408, 2011 | 1.7% of 300,000 active | NIH3T3-HGL HSF-1 luciferase reporter, 8 h; 100% = twice DMSO control signal | activation, % at 9 µM;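 active means mean replicate activation of at least 50% with a set share of replicates each reaching 50%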
Dyrk1A ADPGlo: rat Dyrk1A kinase inhibitors, primary screen, biochemical, single point, plate reader | inhibition, % at 12.5 µM | ADP-Glo luminescence, NFATc1 peptide | 0.43% of 310,000 active | Dual specificity tyrosine-phosphorylation-regulated kinase 1A (Rattus norvegicus), Q63470; in the data active means inhibition above about 50%
Of the large screens only hits and unclear results are named; the others gave an inactive call. This is a sample that favours compounds with a hit; in the whole collection about 2.5% have one here.

Cc1nnc(SCC(=O)Nc2ccccc2)c2ccccc12	HSF-1 act 52
CCCn1cc(S(=O)(=O)CC(=O)NC2CCCCC2)c2ccccc21	none
COc1ccc(OCC(O)CNS(=O)(=O)c2ccc(C)cc2)cc1 (stereo unspecified)	none (no result: Dyrk1A ADPGlo)
O=C(/C=C/c1ccc(F)cc1)Nc1nc2ccccc2[nH]1	HSF-1 act 54.8 (no result: aDG glyco act, NPR2 activator, NPR1 activator, Dyrk1A ADPGlo)
COc1ccccc1-c1cc(C(=O)NC(C)C)no1	HSF-1 act 54
COc1ccc(C2=NN(CCC(=O)NC3CCCCCC3)C(=O)CC2)cc1	none
Cn1cnc([N+](=O)[O-])c1Sc1nc2ccccc2[nH]1	none (no result: Dyrk1A ADPGlo)
CCOC(=O)c1c(C)n(-c2ccc(C)cc2)c2c(CC(C)=O)c(Br)c(OC)c(O)c12	HSF-1 act 65.4
C=CCN(C(=O)c1csnn1)C(C(=O)NC(C)(C)C)c1ccncc1 (stereo unspecified)	none
COC(=O)CCC(=O)Nc1ccc2oc3c(c2c1)CCCC3	none
O=C(N/C(=C\c1cccnc1)C(=O)N1CCCCC1)c1cccc(Br)c1	none
O=C(O)c1ccc(N=c2oc3cc(O)ccc3cc2C(=O)NCc2ccccc2)cc1	none
Fc1ccccc1-c1nc(-c2ccccc2)no1	HSF-1 act inconclusive
O=C(O)c1ccccc1C(=O)N1CC=C(c2ccccc2)CC1	none
Nn1c(SCC(=O)NCc2ccccc2)nnc1C1CC1	HSF-1 act 52
O=C(CN1C(=O)c2ccccc2C1=O)NCC1CCCO1 (stereo unspecified)	none
CC(=O)N1c2ccc(S(=O)(=O)N(C)CC(=O)Nc3ccccc3C)cc2CC1C (stereo unspecified)	HSF1 inh -61
Cn1cccc1/C=C1\SC(=O)N(c2ccccc2)C1=O	HSF-1 act 65
Nc1c(C(=O)Nc2ccccc2Cl)nnn1-c1ccc2c(c1)OCCO2	HSF-1 act 58
CCOc1cc(C(=O)N/N=C/C(Br)=C/c2ccccc2)cc(OCC)c1OCC	HSF-1 act 87
O=C(Oc1ccc(-c2cnc3ccccc3n2)cc1)c1cc([N+](=O)[O-])ccc1Cl	HSF-1 act 80
CCOc1ccc(N(CC(=O)NC2CCCCC2)C(=O)CCC(=O)Nc2nc(C)cs2)cc1	HSF1 inh -59
C#CCN1C(=O)S/C(=C\c2ccc(N3CCOCC3)cc2C)C1=O	none
CC(=C/c1ccccc1)/C=N/NC(=O)c1cccs1	HSF-1 act 55 (no result: Dyrk1A ADPGlo)
CCCc1[nH]nc2c1C(c1ccc(OC)cc1OC)C(C#N)=C(N)O2 (stereo unspecified)	HSF-1 act 63
Cc1ccc(C2NC(=O)NC3=C2CCc2ccccc23)cc1 (stereo unspecified)	none (no result: HSF1 inh, HSF-1 act)
c1nc(NCc2ccc3c(c2)OCO3)c2cc(-c3ccoc3)ccc2n1	NPR2 activator 46, NPR1 activator 42 (no result: HSF1 inh, HSF-1 act)
Cn1c(C(=O)N2CCc3ccccc3C2)cc2oc3ccccc3c21	HSF-1 act 66 (no result: NPR2 activator, NPR1 activator)
Cc1cc(C)cc(N(C(=O)CNC(=O)c2ccco2)C(C(=O)NC2CCCC2)c2ccncc2)c1 (stereo unspecified)	none
Cc1ccc(-n2nc(CC#N)c(C#N)c2N)cc1Cl	none
COc1cc(/C=C2/SC(N)=NC2=O)ccc1Oc1ccc([N+](=O)[O-])cc1[N+](=O)[O-]	none (no result: HSF1 inh, HSF-1 act)
O=C(N/N=C/CCc1ccccc1)c1ccccc1	HSF-1 act 76
COc1ccc(C(CC(=O)c2ccc(C)cc2)C(C#N)C#N)cc1OC (stereo unspecified)	HSF-1 act 73
COc1ccccc1NC(=O)c1nc(S(=O)(=O)Cc2ccccc2)ncc1Cl	HSF1 inh -87
CC(/C=N/NC(=O)Cn1nnc(N)n1)=C\c1ccc(C(C)C)cc1	none
C=CCN1C(=O)[C@H](CC(=O)N2CCCC2)[C@@]2(C(=O)OCC)CCCC=C12	none (no result: aDG glyco act, HSF1 inh, HSF-1 act, Dyrk1A ADPGlo)
CC(=Nc1ccc(C)cc1C)c1sc2ccccc2c1O	HSF-1 act 53
COc1cc(/C=N\Nc2nc3ccccc3[nH]2)cc(OC)c1OC	HSF-1 act 437
O=C(CSc1nn(-c2ccccc2)c(=S)s1)Nn1cnnc1	none
C=CCN1C[C@H](COC(=O)c2cccc(OC)c2)Oc2cccc(F)c2S1(=O)=O	none (no result: aDG glyco act, HSF1 inh, HSF-1 act, Dyrk1A ADPGlo)
CC(C)c1ccc(NC(=O)c2cccc(Br)c2)cc1	HSF-1 act 78
N#Cc1ccccc1OCC(=O)C1CC1	none
CC1CCCCN1C(=O)c1ccc(OC2CCN(S(=O)(=O)N(C)C)CC2)cc1 (stereo unspecified)	none
CN(C)C(=O)C1OC(C)(C)OC1C(=O)N(C)C (stereo unspecified)	none
O=C(c1cc2c(s1)-c1ccccc1OC2)N1CCN(c2ccccc2)CC1	HSF1 inh -64
CC(C)(C)c1ccc(C(=O)CC(=O)c2cc(Cl)ccc2O)cc1	none
CC(C)c1ccc(/C=C/C(=O)NCCCc2ccccc2)cc1	none
Cc1occc1-c1nnc(SCC(=O)Nc2ccccc2)n1C	HSF1 inh -82
Cc1ccc(Cc2c(-c3ccc(C)cc3)nc3ccc(Cl)cn23)cc1	NPR2 activator 37 (no result: HSF1 inh, HSF-1 act, Dyrk1A ADPGlo)
O=C(Cn1nc(-c2ccccc2)ccc1=O)N1CCCCC1	HSF1 inh -78.6
CCc1ccc(C2=NNC(=Nc3cccc(S(=O)(=O)N(C)C)c3)SC2)cc1	HSF1 inh -77
Cc1oc(=O)c(NC(=O)c2ccccc2)cc1C(=O)c1ccccc1	HSF-1 act 121
O=C(O)/C=C/C(=O)Nc1ccc(Cl)cc1C(=O)c1ccccc1	none
CCC(C(=O)OCC(=O)Nc1ccc(Cl)c(S(=O)(=O)N(C)C)c1)c1ccccc1 (stereo unspecified)	none
COc1ccc(CNCCc2ccc(Cl)cc2)cc1OCc1ccccc1	aDG glyco act 2.7 (no result: NPR2 activator, NPR1 activator, Dyrk1A ADPGlo)
Cc1nc(C)c(N)c(=O)[nH]1	none
COc1ccc(C2=NN3C(C2)c2ccccc2OC3c2cccs2)cc1 (stereo unspecified)	HSF-1 act 63 (no result: Dyrk1A ADPGlo)
O=[N+]([O-])c1ccc(O)c2ncccc12	HSF1 inh -55
Cc1ccc(CNc2c(C=O)c(=O)[nH]c3ccccc23)cc1	HSF-1 act 63
CCC(c1nnnn1-c1c(C)cccc1C)N1CCN(c2cccc(C(F)(F)F)n2)CC1 (stereo unspecified)	none (no result: HSF1 inh, HSF-1 act, Dyrk1A ADPGlo)
O=C(O)c1cccc(S(=O)(=O)N2CCc3ccccc3C2)c1	none
CS(=O)(=O)c1ccc(S(=O)CC(=O)OCc2ccccc2)c([N+](=O)[O-])c1 (stereo unspecified)	HSF1 inh -94
O=C(CN(Cc1ccccc1F)S(=O)(=O)c1ccc(Cl)cc1)NCC1CCCO1 (stereo unspecified)	none
O=C(CCC(=O)N(c1ccccc1)C(C(=O)NC1CCCC1)c1ccncc1)Nc1cccnc1 (stereo unspecified)	none
CC(C)CNc1nnnc2c1sc1nc(N3CCOCC3)c3c(c12)CC(C)(C)SC3	NPR2 activator 40, NPR1 activator 52
CC(C)(C)c1cc(C(=O)NCc2cc(F)cc3c2OCOC3)n(Cc2ccccc2)n1	HSF-1 act 56 (no result: Dyrk1A ADPGlo)
